This note sets out measurements from PubChem BioAssay AID485364 (National Center for Advancing Translational Sciences (NCATS), 2010).

Structures are written as SMILES. Hit rate of the full screen: of about 360,000 compounds, about 11,000 (3.1%) were called active. Roughly 4% stayed inconclusive and do not appear here. Calls come from the whole dose curve; as a rule, active = well fitted inhibition curve with a large enough effect; inconclusive = small, poorly fitted or top-dose-only effect; inactive = no such curve, though single readings can be large or run the other way. The entries come from a sample that favours actives as a whole. Entries that show only a call come without a potency.
Potency is the fitted concentration of half-maximal effect.

The test concerns the target Schistosoma mansoni thioredoxin glutathione reductase (TGR) (UniProt Q962Y6). As to the kind of experiment: qHTS Assay for the Inhibitors of Schistosoma Mansoni Peroxiredoxins. Note: nearly all actives have a fitted effect of over 60% in size. The note with it: purified TGR, DTNB reduction, TNB absorbance 405 nm; series mostly up to 114 µM. In outline: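 First, TGR (20 nM dispensed) and NADPH were mixed with compound. Second, a 15 min room-temperature incubation followed. Third, further NADPH and then DTNB were added to start the reaction. Finally, TNB absorbance was monitored kinetically.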
On the technique in general: Quantitative high-throughput screening tests each substance at several concentrations.
As to `Cc1cc(=O)n2[nH]c(-c3sccc3-n3c(C)ccc3C)cc2n1`, the Potency is 31.6 µM (active).

On to `COc1ccc(OC)c(C(c2nnnn2C(C)(C)C)N2CCc3ccccc3C2)c1` (configuration not stated), for which the Potency result is “inactive”.

With `CC(C)(C)c1ccc(S(=O)(=O)N2CCN(C(=O)c3cc(-c4ccc(Br)cc4)n[nH]3)CC2)cc1`, the Potency result is “inactive”. For the compound `Cc1ccc(C(=O)CC2(O)C(=O)N(CCc3ccccc3)c3ccc(Br)cc32)cc1` (configuration not stated), the Potency result was “inactive”.

With `COc1cc(CNCCSc2nnnn2C)ccc1OCc1ccc(Cl)cc1Cl`, the Potency entry is “inactive”. Next, `Oc1c(C(c2ccccc2Cl)N2CCOCC2)sc2nc(-c3ccco3)nn12` (configuration not stated): “inactive”; `CCOc1ccc(NC(=O)CCC(=O)N2CC(C)Oc3ccc(C)cc32)cc1` (configuration not stated): “inactive”; `O=[N+]([O-])c1cc(C(F)(F)F)ccc1NN=C1CCCC1`: “inactive”.

With `CN(C)c1cccc(C(=O)Nc2nc3ccc(S(=O)(=O)NC(C)(C)C)cc3s2)c1`, the Potency entry is “inactive”.

`CCC(=O)CC(c1ccc([N+](=O)[O-])cc1)c1c(O)c2ccccc2oc1=O` (configuration not stated): the Potency result is “inactive”. Next, `O=C(/C=C/c1ccco1)Nc1cccc(-c2nc3ccccc3[nH]2)c1`: 14.1 µM (active).

Consider `CN(CCOc1ccccc1)C(=O)c1cc(COc2c(F)cccc2F)on1`, for which the Potency result is “inactive”.

For the compound `CCCn1c2ccccc2c2cnn(CC(=O)NCC3CCN(Cc4ccc(C)cc4)CC3)c(=O)c21`, the Potency entry was “inactive”. The result for `N#Cc1nc(/C=C/c2ccc(F)cc2)oc1NC1CCCCC1` reads “inactive”. Next, `O=C(CC(n1cncn1)C(Cl)(Cl)Cl)c1ccc([N+](=O)[O-])cc1` (configuration not stated): 0.282 µM (active); `CCCc1cc(=O)n2[nH]c(NCc3ccc(CC)cc3)nc2n1`: “inactive”. For `O=C(NCC#CCSc1nnc(-c2cccc3ccccc23)o1)c1cccs1`, the Potency is 22.4 µM (active). The result for `CC(C)c1ccc(NC(=O)CN(C)S(=O)(=O)c2ccc3c(c2)c(=O)n(C)c(=O)n3C)cc1` reads “inactive”. The result for `COc1ccc(C2Sc3ccccc3NC3=C2C(=O)c2ccccc23)c(OC)c1OC` (configuration not stated) reads “inactive”; that for `COc1ccc(CCNC(=O)c2cn(C)c3ccc(S(=O)(=O)N(C)C4CCCCC4)cc3c2=O)cc1OC`, “inactive”; that for `CCS(=O)(=O)N1CCc2cc(C(=O)NCc3ccc(C)cc3)ccc21`, “inactive”. As to `CCOC(=O)C1CCN(c2ncnc3c2c(-c2ccccc2)cn3-c2cccc(C)c2)CC1`, the Potency entry was “inactive”.

`COc1ccc(N2CCN(S(=O)(=O)c3ccc(-c4coc(C)n4)cc3)CC2)cc1`: the Potency entry is “inactive”.

Consider `CCOC(=O)c1c(S(=O)(=O)N2CCC(C(=O)NCc3ccccc3OC)CC2)c(C)n(C)c1C`, for which the Potency entry is “inactive”. Next, `C#CC(C)(CC)NC(=O)Cn1nnc(-c2ccc(OCc3c(F)cccc3Cl)cc2)n1` (configuration not stated): “inactive”.

In the case of `C/C(CC1CC(C)(C)OC1=O)=N/Nc1nc(-c2ccccc2)cs1` (configuration not stated), the Potency entry was “inactive”.

On to `CCN(CC(=O)Nc1c(F)cccc1F)C(=O)c1ccc(Sc2nncn2C)c([N+](=O)[O-])c1`, for which the Potency result is “inactive”. The result for `Cc1ccc(/C=C(\C#N)C(=O)Nc2cccc3ncccc23)o1` reads 20 µM (active); that for `O=C(NCc1ccccc1Cl)C1=Cc2cc(Br)ccc2OC1`, “inactive”; that for `Cc1ccc(Cl)cc1NC(=O)Cc1ccc(-n2c(C)nc3cccnc32)cc1`, “inactive”.

As to `O=C(CCc1nc(CN2CCN(S(=O)(=O)c3ccc(Cl)cc3)CC2)no1)N1CCCCC1`, the Potency result was “inactive”. `C=CCn1c(SCc2csc(C)n2)nc2scc(-c3ccc(C)o3)c2c1=O`: the Potency was 7.94 µM (active). For `O=C(NCc1ccco1)C(=O)c1cn(CC(=O)N2CCCCCC2)c2ccccc12`, the Potency is 31.6 µM (active). With `CC(C)c1ccc(NC(=O)C2CCN(c3nc(-c4ccc(C(C)C)cc4)no3)CC2)cc1`, the Potency result is “inactive”. Next, `Cc1cc(NC(=O)CC(C)C)cc(-c2nc3ncccc3o2)c1O`: “inactive”; `Cc1ccc(C)c(Cn2c(CCCNC(=O)C3CCCCC3)nc3ccccc32)c1`: “inactive”; `COc1cccc(N2C(=O)CC(N3CCN(S(=O)(=O)c4ccccc4)CC3)C2=O)c1` (configuration not stated): 39.8 µM (active). As to `Cc1cccc(CCNC(=O)c2ccc3c(c2)nc2n3CCC(C)C2)c1` (configuration not stated), the Potency result is “inactive”.

Regarding `CC(=O)c1ccc(NC(=O)CSc2nnc(NC(=O)Nc3ccccc3)s2)cc1`, the Potency result is “inactive”. Next, `O=C(c1ccc2c(c1)N(Cc1ccccc1)C(=O)c1ccccc1S2(=O)=O)N1CCC(Cc2ccccc2)CC1`: “inactive”; `O=C(OCc1cc(Cl)ccc1OC(F)F)c1cccnc1`: “inactive”; `CC(C)C(=O)Nc1nc2c(s1)CC(C(C)(C)C)CC2` (configuration not stated): “inactive”. The result for `COc1ccc(S(=O)(=O)n2nc(C)c(S(=O)(=O)N3CCCCCC3)c2C)cc1` reads “inactive”; that for `CCc1ccc(NC(=O)CN2C(=O)C(c3ccccc3)=NC23CCCCCC3)cc1`, “inactive”. Consider `CC(=O)c1ccc(-c2nnc(CCC(=O)N(C)Cc3cnc4ccccn34)o2)s1`, for which the Potency entry was “inactive”. The result for `COCCn1nnnc1C(c1cc2ccc(OC)cc2[nH]c1=O)N1CCc2ccccc2C1` (configuration not stated) reads 44.7 µM (active); that for `Cc1ccc(C2C=C(c3ccc(Cl)cc3)Nc3nc(NC(=O)CCC(=O)O)nn32)cc1` (configuration not stated), 17.8 µM (active). Next, `Cc1cc2nc(-c3ccc(NC(=O)c4cc5ccccc5o4)cc3)oc2cc1C`: “inactive”; `Cc1cc(NC(=O)C2CCC(CNS(=O)(=O)c3ccc(Br)s3)CC2)ccc1Br` (configuration not stated): “inactive”; `O=C(COc1ccc(Cl)cc1)Nc1ccc(-c2nc3cc(Cl)ccc3o2)c(O)c1`: “inactive”. The result for `O=C(CSc1nc2c(c(=O)[nH]1)CN(Cc1ccc(F)cc1)CC2)Nc1ccccc1Cl` reads “inactive”; that for `COc1cccc(-c2nnc3n(CCc4ccccc4)c(=O)c4ccccc4n23)c1O`, “inactive”. Take `COc1cccc(N2C(=O)CN(Cc3ccccc3)C2=S)c1`: the Potency entry was “inactive”. Next, `Cc1ccc(-c2nnc(Nc3ccc(OCC(N)=O)cc3)c3ccccc23)cc1S(=O)(=O)NCC1CCCO1` (configuration not stated): “inactive”; `C=CCOc1cccc(C2C(C(=O)c3ccc(C)o3)=C(O)C(=O)N2c2nnc(C)s2)c1` (configuration not stated): 28.2 µM (active).

`COc1cccc(C(c2c(O)cc(C)n(Cc3ccco3)c2=O)N2CCN(c3ccccc3)CC2)c1` (configuration not stated): the Potency was 3.16 µM (active). As to `C#CCOCCOCCOCCNc1nc(N2CCN(C(=O)[C@H](Cc3ccc(O)cc3)n3cc(C(N)CC(C)C)nn3)CC2)nc(N2CCN(C(=O)[C@H](CCC(=O)O)n3cc(C(N)[C@H](C)CC)nn3)CC2)n1` (some centres not stated), the Potency result is “inactive”. Regarding `O=C(/C=C/c1ccccc1)Nc1cc(-c2nc3cc(Cl)ccc3o2)ccc1Cl`, the Potency result was “inactive”. With `CCN(CC)C(=O)CSc1nc2cc3c(cc2c(=O)n1CCCC(=O)NCc1ccc2c(c1)OCO2)OCO3`, the Potency result was “inactive”.

As to `CCCCOC(=O)c1ccc(N2C(=O)CC(N3CCN(C/C=C/c4ccccc4)CC3)C2=O)cc1` (configuration not stated), the Potency result is “inactive”. Next, `O=[N+]([O-])c1cc(S(=O)(=O)CCCN2CCOCC2)ccc1F`: 7.08 µM (active); `O=c1[nH]c2cc(Br)ccc2n2cccc12`: “inactive”; `Cc1nn(C)c(C)c1CN(C(=O)CCc1nnc(Cc2c[nH]c3ccccc23)o1)C(C)C`: 35.5 µM (active).

Take `CCN1CC=C2C(C#N)=C(N)C(C#N)(C#N)[C@H](c3ccoc3)[C@H]2C1`: the Potency entry is “inactive”. In the case of `CCOc1[nH]n(-c2ccc(Cl)cc2)c(=O)c1C=Nc1ccc(O)cc1`, the Potency result was “inactive”. With `N#Cc1nc(/C=C/c2ccc(F)cc2)oc1NCc1ccc(F)cc1`, the Potency entry was “inactive”. `O=C(Nc1ccc2nc(SCC(=O)N3CCCc4ccccc43)sc2c1)c1ccc(F)cc1`: the Potency entry is “inactive”.

For `O=C(Nc1cc(C(F)(F)F)ccc1Cl)c1ccc2c(c1)CCN2S(=O)(=O)c1ccccc1`, the Potency result is “inactive”. With `Cc1c(Cl)cccc1NC(=O)c1noc2c1CCCC2`, the Potency entry was “inactive”. Turning to `CNCC(O)c1ccc(O)c(O)c1` (configuration not stated), the Potency is 44.7 µM (active). For the compound `Cc1noc(/C=C/N(C)C)c1S(=O)(=O)N1CCCC(C(=O)Nc2cccc(F)c2)C1` (configuration not stated), the Potency entry is “inactive”.

With `COc1ccc(/C=C(/NC(=O)c2ccccc2)C(=O)Nc2cccc(C(=O)O)c2)cc1`, the Potency entry is “inactive”.

Regarding `O=C(Cn1c(-c2cccs2)cc2ccccc21)NCCc1ccc(Cl)cc1`, the Potency entry is “inactive”.

As to `CCOc1ccc(CCNC(=O)Cn2nc(CC)n3c(cc4sc(CC)cc43)c2=O)cc1OCC`, the Potency entry was “inactive”. On to `CO/N=C/c1ccc(N2CCN(C(=O)c3cccc(Cl)c3)CC2)c([N+](=O)[O-])c1`, for which the Potency result is “inactive”. The result for `Cc1c(Cl)cccc1NC(=O)NCCCN1CCCC1=O` reads “inactive”; that for `O=C(NCc1ccco1)C1CCCN(S(=O)(=O)c2ccccc2)C1` (configuration not stated), “inactive”.

With `CCOc1ccc(CN(CCCl)CCCl)cc1C(=O)OC`, the Potency is 14.1 µM (active).

With `O=C1CSC(=S)N1/N=C/c1ccc(O)c([N+](=O)[O-])c1`, the Potency is 3.55 µM (active). Next, `Cc1ccc(S(=O)(=O)Cn2nnnc2CN2CCN(Cc3ccc4c(c3)OCO4)CC2)cc1`: “inactive”; `COc1ccc(Cc2nc3ccc(C(=O)NCc4ccc(OC)cc4OC)cc3o2)cc1`: “inactive”; `Cc1ccc(CN2CCNC(=O)C2CC(=O)NCc2csc(C(C)C)n2)cc1` (configuration not stated): “inactive”. Next, `COc1ccc(-c2nc3sc(CCNS(=O)(=O)c4ccc(F)c(C)c4)c(C)n3n2)cc1`: “inactive”; `COC(c1ccccc1)c1nnc(CCC(=O)N2CCN(CCOc3ccccc3)CC2)o1` (configuration not stated): “inactive”. Turning to `COc1ccc(N2C(=O)CC(SC(C)C)C2=O)cc1` (configuration not stated), the Potency entry is “inactive”.

For the compound `CC(=O)C1=C(C)NC(=O)NC1c1ccc2c(c1)OCO2` (configuration not stated), the Potency entry is “inactive”.

As to `Cc1ccc(CNC(=O)CCC(=O)N2Cc3ccccc3Oc3ncccc32)cc1`, the Potency result is “inactive”. In the case of `Cc1ccc(CNC(=O)C(=O)c2cn(CC(=O)N3CCCC3)c3ccccc23)cc1`, the Potency entry is “inactive”. As to `COC(=O)c1ccc(NC(=O)CCc2c(C)nc3c(c(C)nn3-c3ccc(C)cc3)c2C)cc1`, the Potency result was “inactive”.

For `COc1cn(CC(=O)Nc2cccc(C)c2C)c(CN2CCCCC2)cc1=O`, the Potency entry was “inactive”.

For `CCOc1ccccc1-c1cc(C(=O)N2CCOCC2)c2ccccc2n1`, the Potency result is “inactive”.

With `Cc1ccc(CCNC(=O)c2ccc(CNS(=O)(=O)c3ccc(C)cc3)cc2)cc1`, the Potency result is “inactive”. In the case of `O=C(O)c1ccc(COc2c(F)c(F)cc(F)c2F)o1`, the Potency is 35.5 µM (active). Next, `CC(=O)Nc1ccc2nc(SCCOc3cc(C)cc(C)c3)sc2c1`: “inactive”. The result for `O=C(NCCc1ccccc1)c1ccc2c(c1)N(Cc1ccc(F)cc1)C(=O)c1ccccc1S2(=O)=O` reads “inactive”. Next, `COc1ccc(NC(=O)N2CCCn3nc(C)cc32)cc1OC`: “inactive”; `CCc1nn(CCCC(=O)NCc2ccccc2OC)c(=O)c2cc3occc3n12`: “inactive”.

Turning to `COc1cccc(CNC(=O)c2ccc3c(c2)N(Cc2ccc(C(F)(F)F)cc2)C(=O)c2ccccc2S3)c1OC`, the Potency result was “inactive”.

For the compound `COc1ccc(NS(=O)(=O)c2cc3c4c(c2)CC(=O)N4CCC3)cc1Cl`, the Potency entry is “inactive”. Turning to `O=C(CCS(=O)(=O)c1ccccc1)N(Cc1cccnc1)c1nc2c(F)cccc2s1`, the Potency is 0.562 µM (active).

In the case of `Cc1ccc(CNC(=O)CSc2c(C)cnc3c2c(=O)n(C)c(=O)n3C)cc1`, the Potency entry is “inactive”. Next, `C#CCOc1ccc(C2CC(=O)Nc3c2c(C)nn3-c2nc(C)cc(C)n2)cc1` (configuration not stated): “inactive”. With `Cc1cccc(-c2nc(CS(=O)CC(=O)NC(C)CCc3ccccc3)c(C)o2)c1` (configuration not stated), the Potency is 15.8 µM (active). Next, `COc1ccc(NC2CC(=O)N(C)C2=O)cc1` (configuration not stated): 15.8 µM (active).

As for `N=C1C(c2nc3ccccc3s2)=C(O)CN1NC(=O)c1ccc([N+](=O)[O-])cc1`, the Potency was 12.6 µM (active).

As to `COc1cccc(NC(=O)Nc2ccc3c(c2)N(C)C(=O)c2ccccc2S3)c1`, the Potency result was “inactive”. Next, `O=C(Nc1ccc2oc(-c3ccc(O)c(Br)c3)nc2c1)c1cc2ccccc2o1`: “inactive”.
